Rows were chosen to be rich in hits. Some 2.8% of all compounds tested hit in one or more screens of this group.
KDM5B inh: blocks human KDM5B histone demethylase activity. KDM5B demethylase, FDH-coupled NADH fluorescence (FDH is formaldehyde dehydrogenase). Potency, µM (doses to about 57.7 µM), most hits filed as inhibitors. AID 1347165. 2.6% of 220,000 active; active means well fitted inhibition curve with a large enough effect; inconclusive means small, poorly fitted or top-dose-only effect; inactive means no such curve, though single readings can be large or run the other way; further: potency means the concentration at half of the fitted maximal effect; 0% is about no effect; nearly all actives have a fitted effect of over 70% in size
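KDM5BΔAP (200 nM final) in 50 mM HEPES pH 7.5, 0.01% Tween-20 was preincubated 10 min at RT with compound over a concentration range. Substrate mix (H3K4me3 12.5 µM, α-KG 25 µM, Fe²⁺, ascorbate, NAD⁺, FDH) was added, and NADH fluorescence change over 30 min gave dose-response curves.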
IP6K1 inh: IP6K1 kinase inhibition; Q92551; IP6K1 kinase, ADP-Glo luminescence, 2 h; active compounds read low; activity change, % (series mostly up to about 58 µM); 0.81% of 140,000 active; in the data active means activity change below about -25%; further: on the % scale 0 is the no-effect control and ±100 the full control effect
Target sequence (Q92551 whole entry, looked up): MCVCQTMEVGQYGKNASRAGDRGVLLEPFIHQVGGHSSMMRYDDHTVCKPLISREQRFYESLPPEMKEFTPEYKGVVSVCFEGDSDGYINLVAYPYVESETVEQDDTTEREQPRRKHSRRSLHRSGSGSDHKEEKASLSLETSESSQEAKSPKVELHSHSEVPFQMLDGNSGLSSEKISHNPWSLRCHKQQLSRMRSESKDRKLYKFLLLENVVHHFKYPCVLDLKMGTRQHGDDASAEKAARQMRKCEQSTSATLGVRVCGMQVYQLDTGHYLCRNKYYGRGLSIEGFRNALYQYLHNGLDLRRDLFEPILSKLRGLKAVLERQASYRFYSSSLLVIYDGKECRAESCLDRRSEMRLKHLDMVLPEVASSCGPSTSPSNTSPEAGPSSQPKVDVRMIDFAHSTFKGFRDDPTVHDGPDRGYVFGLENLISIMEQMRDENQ
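ADP-Glo luminescence measures ADP made by human IP6K1 during a 2 h RT reaction with ATP/IP6 (mix at 1.3 mM/130 uM); top library doses 57.5 and 19.1 uM final.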
Active calls of the source: *; i = inactive; ? = inconclusive; · = no result shown.

SMILES	KDM5B inh	IP6K1 inh
O=C(NCc1ccc(F)cc1)C1(CCO)CCN(c2ncccn2)C1 (configuration not stated)	28µM*	-8
COc1ccc(-c2ccnc3nc(-c4cccs4)nn23)cc1OC	?	-5
CC(O)c1cc2n(n1)CCCN(C(=O)CCc1cn3ccccc3n1)C2 (configuration not stated)	25µM*	22
Cc1cc(C)cc(NC(=O)COc2ccc3c(C)cc(=O)oc3c2)c1	i	·
Fc1cccc(CN2CCCC3(CCN(c4cnccn4)C3)C2)c1F (configuration not stated)	28µM*	-3
CN1CC(=O)N(c2ccccc2F)Cc2c(NCCc3ccccc3)ncnc21	?	-2
O=C1CC(c2ccccc2)N(C(=O)CNC(=O)c2c[nH]c3ccccc23)CCCCCN1 (configuration not stated)	28µM*	-5
CCc1ccc(CNC(=O)c2noc(-c3ccc4c(c3)OCO4)n2)cc1	?	2
O=C(CN1CCN(S(=O)(=O)Cc2ccccc2)CC1)Nc1cccc(Cl)c1	i	·
Cc1ccc(NC(=O)N2CCCC(c3ccccc3)C2)cc1 (configuration not stated)	i	·
CCOC(=O)c1ccc(N2CCN(CC3=CC(C)(C)Oc4ccc(OC)cc43)CC2)cc1	·	-1
O=C(NCc1ccc(C(F)(F)F)cc1)C1CCCN1c1nccc(Nc2ccccc2F)n1 (configuration not stated)	·	-8
COc1ccc(NC(=O)/C=C/c2nc3ccccc3o2)c(OC)c1	i	·
COc1ccc(CNC(=O)Cn2ccn3nc4c(c3c2=O)CCCC4)cc1OC	?	29
Cc1ccc(-c2noc(-c3nc(-c4cccnc4)no3)n2)cc1	i	14
CC(C)Cc1ccc(C(C)NC(=O)CCNC(=O)C(C)(C)C)cc1 (configuration not stated)	i	·
CN(C)c1ccc(-n2c(=O)c(C(=O)N3CCCC3)nc3cccnc32)cc1	·	-20
CN1CCCC2(C1)CN(Cc1cccnc1)c1ccc(C(=O)Nc3ccccc3)cc12 (configuration not stated)	?	-4
Cn1ncc2c(C(=O)NCCc3ccc(Cl)cc3)cc(-c3ccc(Cl)nc3)nc21	·	7
CCc1ccccc1-n1nc(-c2c(C)nc3scc(CC(=O)NCCC(C)C)n3c2=O)cc1C	25µM*	0
CNC(=O)C1CCCCN1Cc1ccc(-c2ccccc2OC)cc1 (configuration not stated)	·	8
COc1cccc(C(=O)NCCn2ccn3nc(-c4ccc(C)cc4C)cc3c2=O)c1OC	?	-3
COc1ccc(OC)c(NC(=O)COC(=O)c2ccc(C)s2)c1	i	·
O=C(NCCc1ccc(Cl)cc1)c1ccc2nnc(-c3ccoc3)n2c1	·	-14
CC(O)c1cc2n(n1)CCN(Cc1cc(=O)n3nc(C4CC4)sc3n1)C2 (configuration not stated)	25µM*	-1
SMILES	KDM5B inh	IP6K1 inh
O=C(Nc1ccc(F)cc1)C1CCCN(Cc2cccc(-c3cccs3)c2)C1 (configuration not stated)	·	2
COc1ccc(S(=O)(=O)N2C[C@@H]3C[C@H](C2)c2ccc(-c4cccc(C(F)(F)F)c4)c(=O)n2C3)cc1	32µM*	5
Cc1ccc(C(=O)N[C@H]2C[C@@H](c3nc(-c4ccc5c(c4)OCO5)no3)N(C)C2)cc1	i	-7
COc1ccc(NC(=O)c2cc(-c3ccc[nH]3)n[nH]2)cc1	i	6
CN1C[C@@H](NC(=O)c2ccc3c(c2)OCO3)C[C@H]1c1nc(-c2ccc(Cl)cc2)no1	32µM*	-2
O=C(O)c1nccnc1C(=O)Nc1ccc(Cl)cc1Cl	i	·
CCOC(=O)[C@@H]1CN(C(=O)C2CCCCC2)[C@H]2c3ccc(OC)cc3O[C@@H]12	·	22
O=C(CCS(=O)(=O)c1ccc2c(c1)OCCO2)Nc1cccc(F)c1	i	·
CN1CC2(CCCN(Cc3cc4ccccc4n(C)c3=O)C2)OC1=O (configuration not stated)	22µM*	5
Cn1ncc2c(C(=O)NCC(F)F)cc(-c3cccc(F)c3)nc21	·	7
COc1ccccc1-c1cc(-c2c(C)noc2C)cc2c1C(=O)N(C)C2	?	7
COC(=O)C1=C(C)N(c2cccc(C)c2)C(=S)NC1c1ccc(-n2ccnc2)cc1 (configuration not stated)	i	·
O=C(NCc1nnc2cc(-c3nc(C4CC4)no3)ccn12)C1CCC1	25µM*	-1
Cn1cc2c3c(cccc31)CN(C(=O)C1CCC1)CC2	32µM*	3
CC(C)(C)c1ccc(C(=O)COC(=O)c2ccc3ccccc3n2)cc1	i	·
Cc1cn2nc(C(=O)Nc3ccccc3C)cc2c(N(C)Cc2ccccc2)n1	i	-7
CNC(=O)c1cc(C2CC2)nc2c1c(C1CCCN(C(=O)c3ccc(Cl)nc3)C1)nn2C (configuration not stated)	·	-5
CCn1ccnc1CNC(=O)c1cc(OC)ccc1OC1CCN(C(=O)C2CC2)CC1	28µM*	-9
O=[S+]1([O-])c2cnccc2O[C@@H](COCc2ccccc2)CN1Cc1ccccc1	·	5
COc1ccccc1C(=O)N[C@@H]1CN(c2ccccn2)C[C@H]1CN(C)C	28µM*	-4
CN(C)C(=O)N1CCC2(CC1)CN(C(=O)c1cccc3[nH]ccc13)Cc1ccccc1O2	50µM*	3
CC(C)c1ccc(-n2nnnc2SCC(=O)N(Cc2ccco2)C2=CCCCC2)cc1	i	·
Cc1cn2nc(C(=O)Nc3ccccc3)cc2c(N(C)Cc2ccccc2)n1	28µM*	-13
CN(C)CCN(C)C(=O)c1cc(-c2ccccc2F)cc2c1OCCN2Cc1cccnc1	i	-20
CNC(=O)CCn1ncc2cc(OCc3ccccc3-c3ccc(F)cc3C)ccc21	?	8
SMILES	KDM5B inh	IP6K1 inh
Cc1ccnc(N2CCC(O)(c3ccc(F)cc3)CC2)n1	28µM*	-5
Oc1cccc(-c2cc(-c3cccnc3)c3cncn3c2)c1	?	-9
COc1ccc(-c2cc(C(=O)NC3CC3)c3c(C4CCCN4)nn(C)c3n2)cc1 (configuration not stated)	?	1
COc1cccc(NC(=O)c2ccc3c(c2)NC(C)(CNc2ccccc2)CO3)c1 (configuration not stated)	13µM*	23
O=C(O)C1CCCN(C(=O)c2cccc(C(F)(F)F)c2)C1 (configuration not stated)	i	·
O=C1c2cc(N3CCOCC3)nc(-c3ccccc3F)c2CN1CC(F)(F)F	32µM*	5
O=C(CSc1nnc2ccc(-c3cccs3)nn12)NC1CCCC1	i	·
COc1ccccc1Nc1ccnc(N2CCC(C(=O)NCc3ccc4c(c3)OCO4)CC2)n1	·	11
O=C(Nc1cccc2ccccc12)O[C@@H]1CO[C@H]2[C@@H]1OC[C@@H]2NS(=O)(=O)c1ccc2ccccc2c1	?	4
O=C(Cc1ccccn1)N1CCC(C(=O)N2CCCC2c2nc3ccncc3[nH]2)CC1 (configuration not stated)	·	8
COc1ccc(NC(=O)c2cc3c(N(C)Cc4ccccc4)nc(C)cn3n2)cc1	32µM*	12
O=C(O)Cn1ccc2cc(OCc3cccc(-c4ccc(F)cc4F)c3)cnc21	35µM*	-19
Cc1ccccc1-c1[nH]nc2ncc(-c3ccccc3F)nc12	35µM*	11
COCCN(CCOC)CCOc1cccc(C#N)c1	i	·
O=C(c1ccc(-c2cccs2)cc1)N1CCC(N[S+](=O)([O-])c2cccs2)CC1	·	1
COc1ccc(-c2ccnc3nc(CCc4ccc(OC)c(OC)c4)nn23)cc1	25µM*	-11
COCCNC(=O)C1CCN(c2nccc(Nc3ccccc3Cl)n2)CC1	·	4
Cc1ccc(-c2cc3c(=O)n(CCNC(=O)c4ccccc4F)ccn3n2)cc1C	20µM*	-15
CCC(C)C(NC(=O)c1ccc(C(F)(F)F)cc1)C(=O)O (configuration not stated)	i	·
COc1cccc(CN2CC[C@H]3C(=O)NCCCCCCN(Cc4ccncc4)[C@@H]3C2)n1	20µM*	11

Compound activity (PubChem)
